KB-3-1 tox: KB-3-1 parental cell cytotoxicity; KB-3-1 viability, CellTiter-Glo ATP luminescence, 72 h; Potency, µM (series often up to 46.1 µM), hits mostly cytotoxic; 1.4% of 400,000 active; note: % is set by controls: 0 for no effect and ±100 for the full control effect; nearly all actives have a fitted effect of over 60% in size
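KB-3-1 cells, DMEM (no phenol red) + 10% FBS; compound by pin transfer, 72 h, 37 °C. Readout: CellTiter-Glo luminescence after 10 min. Data normalized, curve-fitted.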
HT1080 IDH1KD tx: kills HT-1080 cells with IDH1 knockdown; HT-1080 IDH1 knockdown viability, ATP luminescence, 48 h; Potency, µM (highest dose often 46.1 µM), for inactives: at the highest dose activity, negative = toxicity, hits mostly cytotoxic; 2% of 360,000 active; AID 686971;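 note: 0% = DMSO wells and -100% = cell-free medium wells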
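Knockdown cells (IDH1KD HT-1080) received compounds 2 h after plating at 750 cells/well and were kept 48 h at 37 °C in 5% FBS RPMI. A CellTiter-Glo luminescence read gave % activity for curve fitting.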
HepG2 tox-1: HepG2 cytotoxicity, counter-screen for TGF-b inhibitors | HepG2 CAGA-GFP viability, ATP luminescence, 18 h | Potency, µM (top dose mostly 46.1 µM), for the others: at the top dose activity change, negative = cytotoxicity, hits mostly cytotoxic | 0.76% of 410,000 active
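HepG2 CAGA-GFP cells (1000/well, DMEM with 1% FBS) received compound, then TGF-beta at 500 pg/mL final, and were incubated 18 hours at 37 degrees C. Viability was read by CellTiter-Glo luminescence. Media-only wells were set as complete cell-killing and DMSO as no toxicity.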
KB-V1 MDR tox: kills drug-selected multidrug resistant KB-V1 cells; KB-V1 MDR cells viability, CellTiter-Glo, 72 h; Potency, µM (series often up to 46.1 µM), actives largely listed as cytotoxic; 3.4% of 400,000 active; note: % is set by controls: 0 for no effect and ±100 for the full control effect; nearly all actives have a fitted effect of over 60% in size
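KB-V1, DMEM (no phenol red) + 10% FBS; cpd pin-transferred, titration series; 72 h, 37 degrees C; CellTiter-Glo, luminescence. Data normalized, curve-fit.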
TGFb SMAD3 inh: inhibitors of TGF-b signaling; HepG2 CAGA-GFP TGF-b/SMAD3 reporter, GFP fluorescence, 18 h; TGF-beta stimulated, 500 pg/mL final; Potency, µM (highest dose often 46.1 µM), for the others: at the highest dose activity, negative = inhibition, actives largely listed as inhibitors; 1.2% of 410,000 active; note: % is set by controls: 0 for no effect and ±100 for the full control effect; nearly all actives have a fitted effect of over 65% in size
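Inhibition was scored as loss of TGF-beta-induced (500 pg/mL final, 18 hours, 37 degrees C) GFP in HEPG2 cells carrying a CAGA-GFP reporter, in DMEM with 1% FBS. Well GFP was summed per cell; Activity was normalised to unstimulated and stimulated DMSO wells, then concentration-response fitting.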
HT1080-NT tox: kills 2HG-producing HT-1080-NT fibrosarcoma cells; HT-1080-NT fibrosarcoma viability, CellTiter-Glo ATP luminescence, 48 h; Potency, µM (titrated, usually from 46.1 µM), for inactives: at the top dose activity, negative = less viability, most hits filed as cytotoxic; 1.6% of 360,000 active;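 note: NT is the 2HG producing partner of a matched IDH1 knockdown line; 0% = DMSO-treated cells and -100% = media-only wells without cells; nearly all actives have a fitted effect of over 55% in size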
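Viability of the 2HG-overproducing fibrosarcoma line after 48 hours of compound exposure at 37 degrees C was determined by luminescence with CellTiter-Glo, and concentration-effect curves were then fitted and categorized.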
TGFb CAGA inh: TGF-b pathway inhibition, cherry-pick retest; Potency, µM (top dose mostly 46.1 µM), inactives show top-dose activity, negative = inhibition, usual class: inhibitors; 63% of 1,600 active; shares compounds with TGFb SMAD3 inh; HepG2 CAGA-GFP TGF-b reporter, GFP fluorescence, 18 h; cells stimulated with TGF-beta, 500 pg/mL; note: % is set by controls: 0 for no effect and ±100 for the full control effect; nearly all actives have a fitted effect of over 65% in size
HepG2 tox-2: HepG2 cytotoxicity, TGF-b inhibitor counterscreen. shares compounds with TGFb SMAD3 inh. HepG2 CAGA-GFP viability, ATP luminescence, 18 h; cells stimulated with TGF-beta, 500 pg/mL. Potency, µM (highest dose often 46.1 µM), for the others: at the highest dose activity, negative = cytotoxicity, actives largely listed as inhibitors. 27% of 1,600 active; note: % is set by controls: 0 for no effect and ±100 for the full control effect; nearly all actives have a fitted effect of over 70% in size
CCL64 TGFb inh: blocks TGF-b signaling in CCL64 reporter cells; Potency, µM (top dose mostly 46.1 µM), for the others: top-dose activity, negative = inhibition, most hits filed as inhibitors; 41% of 1,600 active; AID 720536; shares compounds with TGFb SMAD3 inh; CCL64 CAGA-GFP reporter, TGF-b stimulated, GFP fluorescence, 18 h; note: nearly all actives have a fitted effect of over 65% in size
COP TGFb inh: blocks TGF-b signaling in HepG2 COP reporter | 3% of 1,600 active | Potency, µM (series often up to 46.1 µM), inactives show at the highest dose activity, negative = inhibition, actives largely listed as inhibitors | shares compounds with TGFb SMAD3 inh | HepG2 COP-GFP TGF-b reporter, GFP fluorescence, 18 h; cells stimulated by added recombinant TGF-beta; note: nearly all actives have a fitted effect of over 70% in size
* hit, by the source's call; i = inactive; ? = inconclusive; . = not tested or not shown. This is a sample that favours compounds with a hit; in the whole collection about 6.6% have one here. Calls come from the whole dose curve; as a rule, active = well fitted curve in the direction sought with a large enough effect; inconclusive = small, poorly fitted or top-dose-only effect, or another doubt; inactive = no such curve, though single readings can be large; an effect the other way counts as inactive or inconclusive. Potency is the fitted concentration of half-maximal effect.

SMILES | KB-3-1 tox | HT1080 IDH1KD tx | HepG2 tox-1 | KB-V1 MDR tox | TGFb SMAD3 inh | HT1080-NT tox | TGFb CAGA inh | HepG2 tox-2 | CCL64 TGFb inh | COP TGFb inh
Cc1cccc(CN2CCCC(C(=O)c3ccc4c5c(cccc35)CC4)C2)n1 (stereo not drawn) | i | ? | -60% | ? | 10µM* | ? | ? | ? | ? | 60%
COc1cccc(NC(=O)c2nn(-c3ccc(C)cc3)c(=O)n(C)c2=O)c1 | i | . | 5% | i | 14% | . | . | . | . | .
CS(=O)(=O)N1CCN(c2ccc(NC(=O)c3ccc([N+](=O)[O-])o3)cc2)CC1 | i | ? | 5.6µM* | 18µM* | 4µM* | ? | 2.9µM* | 15µM* | ? | -29%
O=S(=O)(CC(CN1CCCCC1)N1CCCCC1)c1ccccc1 (stereo not drawn) | i | ? | 18µM* | i | 10µM* | ? | 13µM* | 18µM* | 4.6µM* | ?
Cc1ccc2nc(SCC(=O)Nc3ccc(C)c([N+](=O)[O-])c3)[nH]c2c1 | i | -1% | -13% | i | -24% | 2% | . | . | . | .
COc1ccc(C2=Nn3c(nnc3-c3ccncc3)SC2)cc1 | i | -24% | -11% | i | 1% | -1% | . | . | . | .
COc1cc2c(NC3CCN(C)CC3)nc(N3CCCN(C)CC3)nc2cc1OCCN(C)C | . | -1% | . | . | . | 3% | . | . | . | .
O=C(OCc1ccccc1)N(CCCCN(CCCNCc1ccccc1)C(=O)OCc1ccccc1)CCCNCc1ccccc1 | 16µM* | ? | 5.6µM* | ? | 5µM* | ? | 13µM* | 8.2µM* | ? | ?
O=C(C[C@@H]1C/C=C\C[C@@H](Cc2ccc(F)cc2)C(=O)OC[C@@H](Cc2ccccc2)NC1=O)N[C@H](CO)Cc1ccccc1 | i | 5% | -34% | i | ? | 1% | 3% | 7% | 4% | 0%
COc1ccccc1C(=O)NC(C)c1cccc2ccccc12 (stereo not drawn) | i | ? | -24% | i | -18% | ? | . | . | . | .
COc1ccc(OC)c(NS(=O)(=O)c2ccc3c(c2)CCCN3C(=O)C2CCC2)c1 | i | . | -25% | ? | -12% | . | . | . | . | .

Screening data from PubChem BioAssay.
